Reference: ChEMBL document CHEMBL3988442, “University of Dundee, Small-Polar-MMV Screening Library” (2021)
The whole screen tested about 48,000 compounds, of which about 13,000 (27%) showed an effect of 50% or more. The list shows a part of the results.

System: Wolbachia pipientis
Assay: Anti-Wolbachia Cell-Based Screen
Format: functional
Set-up: scale not given: in the data most compounds retested in dose-response had high values
Conditions: 5 µM

| SMILES | Percent Effect |
| --- | --- |
| CN(C)C(=O)c1c[nH]nc1C1CCN(S(=O)(=O)c2ccccc2)CC1 | 115.3% |
| Cc1cc(NC(=O)N2CCOC(C(N)=O)C2)ccc1Br (stereo unspecified) | 158.4% |
| O=C(O)c1cncc(Cc2ccccc2F)c1 | 172.6% |
| CCC1CN(c2nnc(C)c(C)c2C#N)CCO1 (stereo unspecified) | -3.23% |
| COc1ccc2nc(CCNC(=O)c3cc(CC(C)C)no3)[nH]c2c1 | 0.008091% |
| Cc1nc(NC(=O)C(C)N2CCN(c3ncccn3)CC2)sc1C (stereo unspecified) | -4.452% |
| COCCN1C(=O)C2(CCC(C(=O)Nc3ccccn3)CC2)N=C1C (stereo unspecified) | 12.9% |
| COc1ccccc1OCCNC(=O)NCc1nc(C)no1 | -10.03% |
| CCC(C(=O)N1CCCN(CCN(C)C)CC1)N1CCCC1=O (stereo unspecified) | -2.353% |
| CNc1cc(C(=O)N2CCCCC2CCn2ccnc2C)ccn1 (stereo unspecified) | 14.21% |
| Cc1nc(C)c(CC(=O)N2CCC(Oc3ccccc3)CC2)c(=O)[nH]1 | 3.027% |
| CCCc1nnnn1Cc1cn2c(C)cccc2n1 | -18.43% |
| CC(C)CCN1N=C(C(=O)N2CCCCCC2)S(=O)(=O)c2ccccc21 | 20.76% |
| CC1=C[C@@H](CNS(C)(=O)=O)[C@H](C(C)C)C[C@H]1CC(=O)NCCN(C)C | 5.044% |
| CC(C)c1noc(C(C)N2CCN(Cc3cccc(C#N)c3)CC2)n1 (stereo unspecified) | 10.45% |
| Cc1cccc(-c2nnn3c2COC(CNC(=O)N2CCCC2)C3)c1 (stereo unspecified) | 9.642% |
| Cc1ccc(N2CCc3ncc(CNc4ccccn4)n3CC2)nn1 | 114.5% |
| NC(=O)c1cc(C2CCCN(C(=O)CCc3ccccn3)C2)n[nH]1 (stereo unspecified) | 94.78% |
| CCc1cc(N[C@@H](CC(C)C)C(N)=O)n2nc(C)c(C)c2n1 | 1.157% |
| O=C1N(C2CCCCC2)CCCC12CCN(S(=O)(=O)c1cccnc1)C2 (stereo unspecified) | 14.14% |
| O=C(c1cn(CC(=O)N2CCCCCC2)c2ccccc12)C1CC1 | -6.817% |

| SMILES | Percent Effect |
| --- | --- |
| CN(C)CCOCc1cncc2c1CCN(C(=O)c1cscn1)C2 | 84.03% |
| Fc1cccnc1CN1CCCCC1c1ccn2ccnc2n1 (stereo unspecified) | 6.686% |
| Cc1cccc(N2CCC(NCc3cnc(C4CCC4)s3)CC2)n1 | 7.912% |
| Fc1ccc(F)c(CN2CCC(c3n[nH]c4ncccc34)CC2)c1.O=C(O)CC(O)(CC(=O)O)C(=O)O | 96.71% |
| CC[C@H]1CN(S(C)(=O)=O)CC[C@H]1CC(=O)NCCSC | -2.393% |
| CCN(c1cc(C)cc(C)c1)S(=O)(=O)c1cc(C(=O)O)cs1 | 116.9% |
| CN(C)c1ccc(C(=O)Nc2cnn(Cc3ccccn3)c2)cc1 | -12.03% |
| c1ccc(-c2nc(CN3CCn4c(nnc4C4CC4)C3)no2)cc1 | -9.405% |
| O=C(O)C(F)(F)F.c1cc(CN2CCC3(CCOCC3COCC3CC3)CC2)co1 (stereo unspecified) | -40.89% |
| CS(=O)(=O)N1CCC(c2nc3ccc(-c4cccc(F)c4)cn3n2)CC1 | 121.7% |
| COCCOc1ccc(NC(=O)N2CCCC2c2cccs2)cn1 (stereo unspecified) | -5.356% |
| Cc1ccc(OCCC(=O)N(C)CC(=O)Nc2cc(C)on2)c(C)c1 | 1.593% |
| Cc1ccc(CNC(=O)NCC(=O)N2CCCC2)c(N2CCCC2)c1 | -13.16% |
| CNC(=O)CN1CCOCC2(C1)CN(Cc1csnn1)CCO2 (stereo unspecified) | -63.88% |
| CCNC(=O)C1CCCN(C(=O)Nc2ccc3c(c2)CCCN3C)C1 (stereo unspecified) | -0.07324% |
| Cc1oc(CN(C)C(=O)c2ccc(C(F)(F)F)cc2)cc1C(=O)O | -14.62% |
| O=C(CCOc1ccc(F)cc1)N1CCCC1Cn1cccn1 (stereo unspecified) | 126.4% |
| CC(C)Oc1ncccc1CNC(=O)c1cc[nH]n1 | 6.018% |
| COC(=O)[C@H]1CN(C(=O)NC(C)C)CCN1C(=O)C1CCCCC1 | -4.407% |
| CC(C)N(C)CCCNC(=O)c1cnc(-c2ccccc2)nc1 | -3.501% |
| CNC(=O)c1cc(C)n(-c2ccccc2)n1 | 92.62% |

| SMILES | Percent Effect |
| --- | --- |
| O=S1(=O)C[C@@H]2[C@H](C1)N(Cc1nc3ccccc3[nH]1)CCN2CC1CC1 | 0.3251% |
| CC(O)(CCc1ccccc1)CNC(=O)c1ccc(F)cc1 (stereo unspecified) | -3.449% |
| CN(C)c1cc(C2CCCN(C(=O)c3noc4c3CCCC4)C2)ccn1 (stereo unspecified) | 145.2% |
| c1ccc(CCCC2CN(Cc3ncc[nH]3)CCO2)cc1 (stereo unspecified) | 98.97% |
| CC(C)COC(C)C(=O)NCCNS(C)(=O)=O (stereo unspecified) | 116.1% |
| Cc1[nH]ncc1C(=O)N1CCCC(c2cc(C(F)(F)F)[nH]n2)C1 (stereo unspecified) | -5.603% |
| CCN(Cc1nc(C2CC2)no1)Cc1ccc(C#N)cc1F | -4.842% |
| CCNc1cc(N2CCN(C(=O)c3ccc(OC)cc3)CC2)nc(C)n1 | 4.812% |
| O=C(CCCc1ccccc1)N1CCC(Nc2cccnn2)CC1 | 109.6% |
| CN(C)C(=O)CCC1CCCN(Cc2ccc(-c3cccnc3)cc2)C1 (stereo unspecified) | -4.388% |
| COc1ccccc1C(C)(C)NCc1ccco1 | -0.6951% |
| COc1ccccc1C1CCN(C(=O)c2ncccc2OC(C)C)C1 (stereo unspecified) | 1.547% |
| CN(C)C(=O)c1c[nH]nc1C1CCN(S(=O)(=O)c2cccc(Cl)c2)CC1 | 103% |
| Cc1nc2c(c(NCc3ccccc3)n1)CCN(C(=O)NC(C)C)CC2 | 7.807% |
| COCc1nc(N2CCC(CCO)CC2)c2cnn(C)c2n1 | -4.999% |
| Cn1nccc1NC(=O)Cn1ccc(-c2ccc3c(c2)OCO3)n1 | 132.1% |
| O=C(CCc1ccc(F)c(F)c1)N1CCCCC1Cn1cccn1 (stereo unspecified) | 87.24% |
| COCCc1noc(CN(C)c2nccc(C)n2)n1 | 10.01% |
| c1cnnc(N2CCCC(NCc3ccc(-n4ccnc4)cc3)C2)c1 (stereo unspecified) | 2.731% |
